Results on eight compounds are retold here after PubChem BioAssay (NCI).

A short description of this assay: NCI Yeast Anticancer Drug Screen. Data for the mlh1 strain (AID 171).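 Note: 0% = growth of vehicle-treated control cultures of the same strain.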 The settings on record: S. cerevisiae mlh1 strain growth inhibition, stronger effect = higher value. As for the experimental part:
Growth inhibition of yeast strains with defined genetic alterations is measured as a screen for potential anti-cancer activity. Selected strains with alterations in DNA damage repair or cell cycle control were exposed to compounds and growth inhibition was measured relative to vehicle treated controls. The strain used in this assay is mlh1

The panel holds about 79,000 compounds, 15% with a hit somewhere; the sample as a whole holds those more often. Unmarked numbers belong to inactive results. The source made the active and inactive calls. Cut-off read from the data, not from the text of the source: active = growth inhibition above about 70%; inactive = the rest.

`Cc1ccc2ccc3cccc4ccc1c2c34`: the growth inhibition (at 1.2 µM) is -2%; the growth inhibition (at 3.7 µM) is -2%; the growth inhibition (at 11.0 µM) is -5%; the growth inhibition (at 33.0 µM) was 3%; the growth inhibition (at 100.0 µM) was 30%.

As for `CC1C(NNc2ccccc2)Oc2cc3c(cc2C1c1ccccc1O)OCO3` (stereo not given), the growth inhibition was -6% (at 1.2 µM); 61% (at 3.7 µM); 98% (active) (at 11.0 µM); 94% (active) (at 33.0 µM); 93% (active) (at 100.0 µM).

For `Cc1ccc(S(=O)(=O)Oc2cc(Cl)c(Cl)cc2Cl)cc1`, the growth inhibition is 1% (at 1.2 µM); 1% (at 3.7 µM); 2% (at 11.0 µM); -6% (at 33.0 µM); 8% (at 100.0 µM).

For the compound `CC(C(=O)N1C(=O)N(C(=O)[C@H](C)C(O)c2ccccc2)[C@H](c2ccccc2)[C@H]1c1ccccc1)[C@@H](O)c1ccccc1` (stereo not given in full), the growth inhibition (at 1.2 µM) is -3%; the growth inhibition (at 3.7 µM) is -4%; the growth inhibition (at 11.0 µM) is 14%; the growth inhibition (at 33.0 µM) was 45%; the growth inhibition (at 100.0 µM) is 57%.

Regarding `NNc1c(F)c(F)cc(F)c1F`, the growth inhibition runs as follows: (at 1.2 µM) -12%; (at 3.7 µM) -7%; (at 11.0 µM) -6%; (at 33.0 µM) 5%; (at 100.0 µM) 42%.

`CCOC(=O)C(NC(=O)c1ccccc1)(N1CCN(c2cc3c(cc2F)c(=O)c(C(=O)O)cn3C2CC2)CC1)C(F)(F)F` (stereo not given): the growth inhibition was -1% (at 1.2 µM); -1% (at 3.7 µM); 0% (at 11.0 µM); 0% (at 33.0 µM); 1% (at 100.0 µM).

On to `O=C(/C=C/c1cccc(Br)c1)c1cccs1`, for which the growth inhibition runs as follows: (at 1.2 µM) 9%; (at 3.7 µM) 25%; (at 11.0 µM) 89% (active); (at 33.0 µM) 97% (active); (at 100.0 µM) 95% (active).

Turning to `NC(=NCc1ccccc1)N/N=C\c1ccnc2ccccc12`, the growth inhibition by setting is: (at 1.2 µM) -2%; (at 3.7 µM) -1%; (at 11.0 µM) 2%; (at 33.0 µM) 10%; (at 100.0 µM) 52%.
